{"source": "PubChem BioAssay AID2585", "about": "(National Center for Advancing Translational Sciences (NCATS), 2010)", "biological_target": "RecQ-like DNA helicase BLM (Homo sapiens) (UniProt P54132)", "sequence (P54132 whole entry, looked up)": "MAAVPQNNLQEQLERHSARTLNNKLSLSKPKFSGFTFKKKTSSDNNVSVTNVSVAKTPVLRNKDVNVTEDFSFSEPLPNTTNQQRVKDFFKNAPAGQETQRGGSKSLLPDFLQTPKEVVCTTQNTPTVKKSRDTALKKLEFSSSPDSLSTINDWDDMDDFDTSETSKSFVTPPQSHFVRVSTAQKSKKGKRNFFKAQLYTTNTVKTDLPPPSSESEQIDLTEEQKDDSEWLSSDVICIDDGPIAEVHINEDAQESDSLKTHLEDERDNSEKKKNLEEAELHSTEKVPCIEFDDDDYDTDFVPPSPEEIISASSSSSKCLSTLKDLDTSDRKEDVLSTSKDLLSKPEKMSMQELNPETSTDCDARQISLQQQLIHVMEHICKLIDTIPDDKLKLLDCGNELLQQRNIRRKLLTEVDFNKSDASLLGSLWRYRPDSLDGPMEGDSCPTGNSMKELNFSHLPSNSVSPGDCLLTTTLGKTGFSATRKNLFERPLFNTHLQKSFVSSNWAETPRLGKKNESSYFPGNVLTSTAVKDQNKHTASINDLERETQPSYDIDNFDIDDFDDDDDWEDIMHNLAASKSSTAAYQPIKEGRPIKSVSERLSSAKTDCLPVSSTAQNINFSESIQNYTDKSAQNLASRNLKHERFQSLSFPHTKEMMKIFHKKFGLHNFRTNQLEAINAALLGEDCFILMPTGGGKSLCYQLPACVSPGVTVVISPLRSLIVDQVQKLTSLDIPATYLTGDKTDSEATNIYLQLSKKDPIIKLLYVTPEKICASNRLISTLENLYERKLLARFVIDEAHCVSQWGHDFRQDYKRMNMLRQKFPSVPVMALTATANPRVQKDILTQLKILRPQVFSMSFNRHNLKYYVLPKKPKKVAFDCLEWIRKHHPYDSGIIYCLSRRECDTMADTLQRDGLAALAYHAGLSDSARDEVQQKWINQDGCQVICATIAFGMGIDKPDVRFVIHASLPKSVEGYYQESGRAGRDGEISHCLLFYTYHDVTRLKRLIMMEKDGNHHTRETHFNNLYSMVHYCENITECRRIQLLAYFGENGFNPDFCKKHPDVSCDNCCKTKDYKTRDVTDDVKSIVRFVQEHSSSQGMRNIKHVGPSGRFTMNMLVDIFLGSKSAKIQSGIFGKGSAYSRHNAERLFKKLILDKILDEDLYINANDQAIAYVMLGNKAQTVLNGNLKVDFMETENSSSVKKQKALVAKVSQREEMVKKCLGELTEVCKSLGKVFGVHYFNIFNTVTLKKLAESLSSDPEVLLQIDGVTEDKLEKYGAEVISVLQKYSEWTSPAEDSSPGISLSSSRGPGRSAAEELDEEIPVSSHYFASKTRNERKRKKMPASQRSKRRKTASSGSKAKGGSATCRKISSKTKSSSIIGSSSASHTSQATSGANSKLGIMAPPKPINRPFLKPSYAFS", "assay": "qHTS Confirmation Assay for Inhibitors of Bloom's syndrome helicase (BLM); also: nearly all actives have a fitted effect of over 45% in size", "conditions": "BLM DNA unwinding, fluorescence quenching, biochemical", "text": "Survival of cells and the faithful propagation of the genome depend on elaborate mechanisms of detecting and repairing DNA damage. Treatment of advanced cancer relies on radiation therapy or chemotherapy, which kill cancer cells by causing extensive DNA damage. It is often found, that cancer cells develop resistance to therapy through enhanced activity of DNA repair functions; this has led to an increased interest in developing drugs that interfere with DNA repair, which could sensitize cancer cells to conventional therapy. This validation qHTS assay pertains to human BLM, which is important in resolving abnormal DNA structures formed during replication or homologous recombination. Shutting down the expression of BLM leads to chromosomal instability and higher radiation sensitivity in cultured cells. The validation assay was a fluorescence quenching based kinetic qHTS for BLM Helicase DNA unwinding. The activity was measured as ATP-dependent separation of a 20-bp DNA duplex extended by 30-nt single-stranded tails (forked duplex). The forked DNA substrate was tagged with rhodamine fluorophore (carboxytetramethyl rhodamine, TAMRA) and BHQ-2 (Black Hole Quencher 2) dark quencher. Strand separation results in an increase in the fluorescence of TAMRA (excitation 525 nm, emission 598 nm). […]", "note": "The list shows a part of the results. Records with an inconclusive call do not appear. The source made the active and inactive calls. Calls follow the shape of the dose curve; as a rule, active = well fitted inhibition curve with a large enough effect; inconclusive = small, poorly fitted or top-dose-only effect; inactive = no such curve, though single readings can be large or run the other way. Potency is read from the fitted curve at half-maximal effect.", "data": [{"smiles": "O=C(O)c1cc[c]([Sb](=[O])([OH])[OH])cc1[N+](=O)[O-]", "values": [{"measurement": "Potency", "result": "8.57 µM (active)"}]}]}
